# High-throughput results from PubChem.
# LmPK inhibitor = inhibitors of Leishmania mexicana pyruvate kinase; purified LmPK, Kinase-Glo ATP luminescence, 1 h; Potency, µM (titrated, usually from 57.5 µM), without a hit: top-dose activity change, negative = inhibition, most hits filed as inhibitors; 0.37% of 290,000 active; AID 1721; also: potency is read from the fitted curve at half-maximal effect; % is scaled to controls: 0 for no effect and ±100 for the full control effect
# Target sequence (Q27686 whole entry, looked up): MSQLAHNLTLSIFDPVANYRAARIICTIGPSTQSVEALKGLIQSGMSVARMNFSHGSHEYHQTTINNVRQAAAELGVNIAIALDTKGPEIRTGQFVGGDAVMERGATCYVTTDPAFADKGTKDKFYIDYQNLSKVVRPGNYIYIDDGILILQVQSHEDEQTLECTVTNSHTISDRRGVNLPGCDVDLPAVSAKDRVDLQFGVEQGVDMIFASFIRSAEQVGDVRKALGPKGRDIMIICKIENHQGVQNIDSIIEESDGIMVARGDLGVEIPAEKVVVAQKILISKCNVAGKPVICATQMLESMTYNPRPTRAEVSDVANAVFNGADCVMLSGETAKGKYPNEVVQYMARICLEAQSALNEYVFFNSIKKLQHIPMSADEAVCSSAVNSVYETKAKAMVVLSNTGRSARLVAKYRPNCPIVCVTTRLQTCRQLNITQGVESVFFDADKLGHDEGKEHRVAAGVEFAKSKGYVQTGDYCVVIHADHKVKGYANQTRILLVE
#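 Kinase-Glo luminescence read after 1 h RT reaction of 0.1 nM LmPK with 0.5 mM PEP and 0.1 mM ADP. Activity scaled between uninhibited and enzyme-free controls.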
# Tb PYK inh = T. brucei pyruvate kinase inhibition | Q57TT1 | TbPYK enzyme, Kinase-Glo Plus ATP luminescence, 45 min | Potency, µM (doses to about 76.8 µM), without a hit: top-dose activity, negative = inhibition, usual class: inhibitors | 0.12% of 410,000 active; also: potency is read from the fitted curve at half-maximal effect; % is scaled to controls: 0 for no effect and ±100 for the full control effect; nearly all actives have a fitted effect of over 50% in size
#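 Screened from lowest to highest concentration, compounds were pinned into TbPYK/substrate mixtures, and ADP (130 uM final) was added. Plates sat at room temperature for 45 min prior to Kinase-Glo Plus detection by luminescence.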
# RE007 growth inh = less growth of the S. pombe RE007 Vpr strain | S. pombe RE007 Vpr strain, BacTiter-Glo ATP luminescence, 24 h | Potency, µM (titrated, usually from 92.2 µM), for the others: top-dose activity change, negative = less growth, usual class: inhibitors | 0.21% of 360,000 active | AID 651644; active = well fitted falling curve with a large enough effect; inconclusive = small, poorly fitted or top-dose-only effect; inactive = no such curve, though single readings can be large or run the other way; also: potency is read from the fitted curve at half-maximal effect; % is scaled to controls: 0 for no effect and ±100 for the full control effect; nearly all actives have a fitted effect of over 50% in size
#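 Fission yeast RE007 carrying one integrated HIV-1 vpr copy, seeded at OD 0.01 in PMG+AL medium with 23 nL pinned compound. Grown 24 h at 30 degrees; viability read by BacTiter-Glo luminescence after 5 min.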
# Giardia FBPA inh = inhibitors of Giardia lamblia fructose-1,6-bisphosphate aldolase; purified Giardia FBPA; Potency, µM (series often up to 59.6 µM), inactives show top-dose activity, negative = inhibition, most hits filed as inhibitors; 0.71% of 290,000 active; AID 2451; also: potency is read from the fitted curve at half-maximal effect; % is scaled to controls: 0 for no effect and ±100 for the full control effect; nearly all actives have a fitted effect of over 55% in size
#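 40 nM FBPA preincubated 10 min at RT with compound (up to 57.5 uM final), then substrate plus GAPDH/TPI/NAD/arsenate coupling and diaphorase/resazurin added. Fluorescence read after 20 min at RT, 525/598 nm.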
# Shiga toxin inh = Shiga toxin inhibition. Vero cells, Shiga toxin protein synthesis inhibition reporter. inhibition, % at 38.7 µM. 9.2% of 290,000 active; in the data active = inhibition mostly above about 28%, no sharp cut-off; inactive = mostly below about 43%; also: 0% is about no effect
# CHX counter = counter-screen for Shiga toxin inhibitors: cycloheximide protein synthesis inhibition; max response, %; cell reporter, cycloheximide protein synthesis inhibition counterscreen; AID 2314; 12% of 300,000 active; in the data active = max response mostly above about 13%, no sharp cut-off; inactive = mostly below about 14%; also: read at 38.3 µM for the half of the compounds with a filed dose; 0% is about no effect
# An asterisk follows results filed as active; ? = inconclusive; . = no result shown; + = active, no number; [ ] = another dose, or the depositor's remark. This is one part of a sample in which hits are shown more often than they occur. Unless noted, calls follow the shape of the dose curve; as a rule, active = well fitted curve in the direction sought with a large enough effect; inconclusive = small, poorly fitted or top-dose-only effect, or another doubt; inactive = no such curve, though single readings can be large; an effect the other way counts as inactive or inconclusive.
SMILES,LmPK inhibitor,Tb PYK inh,RE007 growth inh,Giardia FBPA inh,Shiga toxin inh,CHX counter
COc1ccccc1CNC(=S)NCCc1ccccc1,-1%,1%,-5%,-2%,47*,13
COc1ccc(-c2cc(=O)oc3cc(OCC(=O)Nc4ccccn4)ccc23)cc1,2%,-17%,16%,-14%,26*,26*
Nc1nc(-c2ccccc2)[nH]c(=O)c1N,5%,2%,-2%,?,30*,26*
COc1ccc(N2C(=O)C(Cl)=C(Nc3ccc(OC)cc3OC)C2=O)cc1,2%,3%,12%,-3%,31,44*
COc1ccccc1C(=O)Nc1c(C(=O)N(C)c2ccccc2)sc2nc(C)cc(C)c12,.,-2%,.,.,.,.
CCNC(=S)NNC(=O)c1cc(-c2cccc(C)c2)nc2ccccc12,?,-3%,?,?,33,21*
Oc1[nH]c2ccc(Br)cc2c1N=NC(=S)N1CCOCC1,22µM*,?,13%,?,-8,1
O=C(/C(=C(\O)c1ccccc1)c1nc2ccccc2[nH]1)c1ccccc1,1%,-1%,-26%,-3%,22,-1
CCN(CC)S(=O)(=O)c1ccc(N2CCN(C)CC2)c(NC(=O)CSCC(=O)Nc2cccc(C)c2)c1,.,0%,7%,.,.,.
Cc1c(C(=O)NC(c2ccccn2)C(F)(F)F)oc2c(F)cccc12 (stereo not given),2%,-4%,8%,7%,-15,-2
CCc1ccc(C(=O)COC(=O)c2cccs2)cc1,16µM*,-15%,.,2%,52,23*
CCCCCCCCCCCCCCCCCCOCC(O)CO (stereo not given),.,-3%,.,1%,.,.
CN1CCc2c(sc3c2C(=O)NC(c2ccccc2)N3)C1 (stereo not given),2%,-8%,-9%,?,+,20*
CC(=O)c1cccc(NC(=O)C(C)n2c(=O)cc(-c3ccccc3)c3c(C)nn(C)c32)c1 (stereo not given),.,2%,.,.,.,.
CCCCNC(=O)c1ccc2c(c1)ncn2C1CCCCC1,1%,0%,4%,4%,-4,12
Cc1ccc(-c2nnc(SCC#CCOC(=O)c3ccco3)o2)cc1,-2%,-2%,-4%,-3%,47,27*
COc1cccc2oc3cc(C#Cc4ccccn4)ccc3c(=O)c12,-3%,-17%,7%,-15%,35*,27*
COc1ccccc1N1CCN(c2ncnc3c2oc2ccccc23)CC1,-2%,-2%,1%,-1%,27,8.6*
COc1cc(C=O)ccc1OCc1ccccc1Br,-29%,4%,-4%,-4%,74*,61*
CC(C)NC(=O)N1CCC2(CC1)CCN(C(=O)c1cnccn1)CC2,.,1%,.,-1%,.,.
Cc1cc(N/C(=N/S(=O)(=O)c2ccc(F)cc2)c2ccccc2)n(-c2ccccc2)n1,7%,1%,-9%,-9%,-6,-4
Cc1cc2nn(-c3ccc(F)cc3)nc2cc1NC(=O)c1cc(Cl)ccc1Cl,.,-3%,.,.,.,.
Cc1ccc(NC(=O)c2c(C)nn(-c3ccccc3)c2-n2cccc2)c(Cl)c1,.,-11%,.,.,.,.
O=C(N/N=C/c1ccccc1O)NC12CC3CC(CC(C3)C1)C2,0%,-9%,13%,5%,139*,46*
O=C1/C(=C/c2cccnc2)CC/C1=C\c1cccnc1,1%[11.5 µM],-3%,-14%,1%,34,63*
SMILES,LmPK inhibitor,Tb PYK inh,RE007 growth inh,Giardia FBPA inh,Shiga toxin inh,CHX counter
Cc1cc(NC(=O)Nc2nnc(N3CCCCC3)s2)ccc1Br,.,1%,.,.,.,.
O=C(NNC1=C(C(=O)C(F)(F)F)CCC1)c1ccccc1Cl,0%,-4%,21%,5%,22,9
CC(C)c1ccc(Nc2cc(C(=O)NC3CCCCC3)c3ccccc3n2)cc1,.,5%,.,.,.,.
COc1ccc(CCNC(=O)CCn2c(=O)c3ccccc3n(CC(=O)Nc3ccc(C)cc3C)c2=O)cc1OC,.,-11%,.,.,.,.
COc1ccc(OCc2cc(C(=O)NC3CCc4ccccc43)no2)c(Cl)c1 (stereo not given),-7%,6%,4%,.,-1,0
CC(=O)Nc1ccccc1NC(=O)C/C(C)=N/NC(=O)c1ccccn1,4%,2%,-10%,?,61*,38*
CCCn1cc(NC(=O)c2cc(-c3ccccc3)on2)cn1,2%,-4%,-15%,-1%,68*,35*
Cc1ccc2c(=O)cc(C(=O)Nc3sc4c(c3C(=O)NCc3ccco3)CCCC4)oc2c1C,.,1%,.,.,.,.
Cc1ccc(NNC(=O)c2cc(C(C)(C)C)nn2Cc2ccccc2)cc1,4%,4%,5%,-15%,22,9
Cc1ccc(N=Cc2c(O)c3ccccc3oc2=O)c(C)c1,-8%,8%,-7%,-8%,17,30*
CCC(=O)Nc1ccc(N2CCC(C)CC2)cc1,-4%,-9%,13%,-5%,15*,33*
CN(C)c1ccc(N=C/C=C2/N(C)c3ccccc3C2(C)C)cc1,-6%,-9%,-1%,-9%,78*,62*
COc1ccc(-c2nc(-c3ccc(O)cc3O)cs2)cc1OC,4%,-5%,-1%,-1%,55*,30*
C=CCC1(CC=C)CCCN1C(=O)c1cc(COc2cccc(OC)c2)on1,6%,-10%,-6%,.,26,-2
Cc1occc1C(=O)N/N=C/c1ccc(OCc2ccccc2)cc1,?,-4%,-11%,-1%,63*,45*
COc1ccc2sc(NC(=O)c3ccco3)nc2c1,?,-19%,?,-6%,30,23*
Cc1cc(C)n2ncc(C(=O)NCc3ccc(Cl)cc3)c2n1,6%,0%,-1%,-2%,-7,19
CCC(=O)NCCc1nc2cc(NC(=O)Nc3ccccc3)ccc2n1C,-5%,-9%,-11%,3%,43*,23
C/C(=N\Nc1cccc2cccnc12)c1ccccc1O,-7%,-7%,-8%,-9%,46*,36*
CO/N=C\[C@@H](NS(=O)(=O)c1ccc(C)cc1)[C@H](C)/C=C\CC(=O)OC,.,.,.,5%[12.9 µM],.,.
Cc1ccc(C(=O)OC(C)CN2CCN(C)CC2)cc1 (stereo not given),5%,1%,2%,-11%,48*,17*
COc1cc2c(cc1NC(=O)CCCCCN1C(=O)CCC1=O)oc1ccccc12,7%,-16%,17%,0%,7,7
COc1ccc(NS(=O)(=O)c2cccc(-c3nnc(-c4ccccc4)o3)c2)cc1,-9%,-15%,-16%,-2%,57*,15*
O=c1[nH]c2ccccc2nc1NCc1ccccc1,-9%,3%,2%,-4%,13,10
COC(=O)c1sccc1NC(=O)Nc1cccc([N+](=O)[O-])c1,-24%,-10%,7%,1%,-3,2
CC[C@@]1([C@@H]2O[C@@H]([C@H]3O[C@@](O)(CO)[C@H](C)C[C@@H]3C)C[C@@H]2C)CC[C@@H]([C@]2(C)CCC3(C[C@H](O)[C@@H](C)[C@@H]([C@@H](C)[C@@H](OC)[C@H](C)C(=O)O)O3)O2)O1 (stereo not given in full),.,.,.,6%,10,-1
O=C(Nc1ccccc1Cl)c1ccccc1Cl,-1%,1%,-9%,4%,8,14
